MARV entry inh: qHTS for inhibitors of binding or entry into cells for Marburg Virus | Marburg virus pseudotyped entry inhibition, cell reporter | Potency, µM (doses to about 37.8 µM), for inactives: top-dose activity change, negative = inhibition, usual class: inhibitors | 300,000 compounds, 1.8% hits; calls by dose curve; tested in HEK293 cells; also: potency is read from the fitted curve at half-maximal effect
FMDV antiviral: High Throughput Screening for Foot and Mouth Disease Virus Antivirals. FMDV antiviral cell-based qHTS. Potency, µM (doses to about 57.9 µM), for inactives: top-dose activity change, negative = inhibition, most hits filed as inhibitors. 410,000 compounds, 1.2% hits. AID 1159524, 2015; calls by dose curve; tested in HEK293T cells; also: read-out not given here; potency is read from the fitted curve at half-maximal effect; nearly all actives have a fitted effect of over 45% in size
Lassa entry inh: qHTS for Inhibitors of binding or entry into cells for Lassa Virus; Lassa virus pseudotype entry inhibition, cell reporter; Potency, µM (titrated, usually from 37.9 µM), for inactives: at the highest dose activity change, negative = inhibition, hits mostly inhibitors; 300,000 compounds, 1.2% hits; calls by dose curve; tested in HEK293 cells; also: potency is read from the fitted curve at half-maximal effect; nearly all actives have a fitted effect of over 50% in size
HCV inhibitor: qHTS Assay for Inhibitors of Hepatitis C Virus (HCV); Potency, µM (doses to about 41.8 µM), inactives show at the top dose activity change, negative = inhibition, hits mostly inhibitors; 340,000 compounds, 3.4% hits; Huh7.5.1 HCVcc-Cre infection, luciferase reporter, 44 h; active = well fitted inhibition curve with a large enough effect; inconclusive = small, poorly fitted or top-dose-only effect, or another doubt; inactive = no such curve, though single readings can be large or run the other way; also: potency is read from the fitted curve at half-maximal effect
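HCVcc-Cre virus at an moi near 0.5 was added right after compound to cells cultured 4 h from seeding (1,000 cells/well). Luciferase activity was determined 44 h later, 15 min after substrate addition at RT.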
HCMV antiviral: qHTS Assay for inhibitors of the human cytomegalovirus (HCMV); HFF cells, HCMV-luciferase reporter, 72 h; stronger effect = lower value; activity change, negative = inhibition, % at 57.5 µM; 410,000 compounds, 4.5% hits; in the data active = activity change below about -60%; inconclusive = no clear call, values can overlap the other calls; inactive = above about -39%
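Two compound doses tested in HFFs infected with HCMV-luciferase, MOI 1 PFU/cell, 72 h at 37C. Lysate luminescence read with OneGlo; data normalized against buffer-only and 10uM Salinomycin inhibitor controls.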
* marks the source's active call; other numbers are inactive results; ? = inconclusive; . = no result given; [ ] = remark or other dose. Compounds with a hit are over-represented: about 7.9% of the library has one in this group of screens. % is scaled to controls: 0 for no effect and ±100 for the full control effect.

SMILES | MARV entry inh | FMDV antiviral | Lassa entry inh | HCV inhibitor | HCMV antiviral
OC[C@H]1O[C@@H](O[C@@H]2[C@@H](CO)O[C@@](O)(CO)[C@H]2O)[C@H](O)[C@@H](O)[C@H]1O | . | -25% | . | 13% | -14
CC(=O)Nc1sc2c(c1-c1nc3ccccc3s1)CCN(C(C)C)C2 | . | -10% | . | 8.9µM* | .
Cc1ccc(C(Nc2ccccn2)c2ccc3cccnc3c2O)cc1 (stereo not drawn) | ? | -9% | ? | . | -64*
O=C(O)[C@H]1CCCN(CCC=C(c2ccccc2)c2ccccc2)C1 | -7% | . | . | . | .
CC(C)N1CCc2c(sc(NC(=O)c3ccc(C(=O)c4ccccc4)cc3)c2C(N)=O)C1 | ? | -2% | ? | ? | 4
O=C1c2ccccc2C(O)N1c1ccc(Cl)cc1 (stereo not drawn) | 0% | 22% | . | -3% | -10
COc1cccc(-c2nc3ccccc3s2)c1O | ? | -36% | ? | ? | 92
COC(=O)C1CCN(Cc2ccc3c(c2)CN(C(=O)c2cc(-c4ccc(C)o4)[nH]n2)CCO3)CC1 | . | -8% | . | . | .
O=c1[nH]c(CN2CCN(C/C=C/c3ccccc3)CC2)nc2cc(Cl)ccc12 | 4.1µM* | -23% | 1% | 14µM* | 1
COc1cccc(OC)c1OCCOc1ccc(C(=O)c2ccccc2)cc1 | ? | 32µM* | ? | ? | -66*
Cc1nc2c(O)cccc2c(=O)[nH]1 | . | 0% | . | . | .
CCc1ccc(NC(=O)c2cc(S(=O)(=O)N3CCCC3)c[nH]2)cc1 | . | 3% | . | -6% | .
NC(=S)Nc1ccc(Cl)c(Cl)c1 | . | 7% | . | 1% | -60*
OC1(c2cccc(C(F)(F)F)c2)CCN(c2ncnc3c2[nH]c2ccccc23)CC1 | ? | 28µM* | 15% | ? | -9
O=C(NCc1ccccc1Cl)O[C@H]1CC[C@@]23CCCN2C(=O)CCC[C@H]3[C@H]1Cc1ccccc1 | . | . | . | . | -2
CC(=O)CC1OC(=O)C(Br)=C1NCc1ccccc1 (stereo not drawn) | 18µM* | . | ? | ? | ?
CC(C)OC(=O)c1cc(NC(=S)Nc2ccc([N+](=O)[O-])cc2)cc(C(=O)OC(C)C)c1 | 14µM* | ? | ? | ? | -86*
C[C@H]1CC[C@]2(NC1)O[C@H]1C[C@H]3[C@@H]4CC[C@H]5C[C@@H](O)CC[C@]5(C)[C@H]4CC[C@]3(C)[C@H]1[C@@H]2C | . | -9% | . | . | .
CCOc1ccc(NS(=O)(=O)c2cc(C(=O)N(CC)CC(=O)NCc3cccs3)ccc2C)cc1 | ? | 29% | -20%[46.1 µM] | ? | -28
c1ccc(CCCCN2CCN=C2Nc2ccccc2)cc1 | . | -5% | . | -12% | -22
CCCCCCCCCCCCC/C=C/[C@@H](O)[C@H](CO)NC(=O)CCCCCCC | . | -5%[6.7 µM] | . | . | .
Cc1ccc(C(=O)NCC2CCCN2S(=O)(=O)c2ccc(C)cc2)cc1 (stereo not drawn) | 3%[46.1 µM] | 11% | 10% | -20% | -6
Cc1cccc2cc(CN(CC3CCCO3)C(=O)c3cccc(F)c3)c(N(C)C)nc12 (stereo not drawn) | . | -5% | . | . | .
COc1ccc(C(=O)C2CCCN(S(=O)(=O)c3ccc(C(C)=O)cc3)C2)c(C)c1 (stereo not drawn) | . | ? | . | 10µM* | -36
O=C(Cc1ccc(F)cc1)NC(Cc1c[nH]c2ccccc12)C(=O)O (stereo not drawn) | 3%[46.1 µM] | 17% | 10% | 9% | -62*
SMILES | MARV entry inh | FMDV antiviral | Lassa entry inh | HCV inhibitor | HCMV antiviral
N#CC(c1cccc(C(F)(F)F)c1)(c1ncc(C(F)(F)F)cc1Cl)N1CCOCC1 (stereo not drawn) | -20% | -24% | ? | 8% | -64*
CCN(CC)c1ccc(/C=C(\C#N)C(=O)c2ccc(Br)cc2)cc1 | ? | -18% | ? | 10% | -65*
Cc1cc(N2CCN(C(=O)c3ccco3)CC2)n2nc(-c3cccc(F)c3)cc2n1 | ? | ? | -1% | 10µM* | -63*
Cc1oc2ccc(O)c(CN3CCCCCC3)c2c1C(=O)Nc1cccc(Cl)c1C | ? | ? | ? | . | -100*
O=C(Nc1ccc(N2CCN(C(=O)c3ccccc3)CC2)cc1)c1cc([N+](=O)[O-])ccc1N1CCOCC1 | 0.63µM* | -23% | 6% | ? | 9
C=CCc1cccc(Cl)c1OCCCNC1CCCC1 | . | -21% | . | 10µM* | 35
CCN1C(=O)[C@H]2[C@@H](c3ccc(OC)cc3)N3C(=O)CN(CCOC)C(=O)[C@@]3(Cc3ccccc3)[C@H]2C1=O | . | -22% | . | 16% | ?
N=c1c2c(ncn1Cc1ccco1)Oc1cc(O)ccc1C2c1ccccc1 (stereo not drawn) | . | -21% | . | ? | -17
CC1=C(C(=O)OCC2CCCCC2)C(c2ccc(Cl)cc2)CC(=O)N1 (stereo not drawn) | ? | ? | -8%[46.1 µM] | . | ?
CNC(=S)N(C)[C@H]1c2c(ccc3ccccc23)OC[C@H]1CO | 5%[46.1 µM] | 0% | 21%[46.1 µM] | 1% | -60*
COc1cccc(CNC(=O)c2ccc(C)c(S(=O)(=O)N3CCCCC3)c2)c1 | ? | ? | ? | 10µM* | -22
C[C@@H]1CC[C@H]2C(=O)O[C@@H](COc3ccc(C(C)(C)C)cc3)CN2[C@@H]1c1ccc(Br)cc1 | ? | . | -5%[14.3 µM] | . | .
Cc1cc(C)cc(NC(=O)C2C3C=CC4(O3)C2C(=O)N(CCCN2CCCC2)C4C(=O)NC2CCCC(C)C2C)c1 (stereo not drawn) | -30%[46.1 µM] | -16% | 12% | -21% | -2
CN(C)S(=O)(=O)c1ccc(-c2csc(N/N=C/c3ccc(O)cc3)n2)cc1 | 7.3µM* | 14µM* | 7.1µM* | 10µM* | ?
Cc1cccc(NC(=O)Nc2ccc(Oc3c(F)c(F)c(F)c(F)c3F)cc2)c1 | 18% | . | 12% | 29% | 8
COc1ccccc1CNC(=O)C(=O)NCC(c1cccs1)S(=O)(=O)c1ccc(F)cc1 (stereo not drawn) | . | ? | ? | . | 5
Nc1ccc(S(=O)(=O)Nc2nccc(/C=C/c3cccc([N+](=O)[O-])c3)n2)cc1 | . | -27% | . | . | -29
CC(=O)Nc1ccc(NC(=O)C(C)OC(=O)c2c(C)nn(-c3ccccc3)c2Cl)cc1 (stereo not drawn) | -9% | -19% | 3.5µM* | -7% | 14
CCc1nc2c(OCCOc3ccc(F)cc3)cccn2c1N(C)C(=O)CC(C)C | . | -11% | . | . | -29
N#CC(C#N)=C(Nc1ccc(F)cc1)SCc1cccc(Br)c1 | ? | 1.8µM* | ? | 5µM* | -99*
Cc1ccc(C2(c3ccc(C)cc3)CC2C(=O)Nc2ccc([N+](=O)[O-])cc2O)cc1 (stereo not drawn) | ? | -19% | 13µM* | 3.5µM* | -102*
COc1ccc(-c2nc(CSCC(=O)N3CCN(C)CC3)c(C)o2)cc1OC | . | 5% | . | -5% | 28
Cc1ccc(S(=O)(=O)N2CCC([C@H](C#N)c3ccccc3)CC2)cc1 | . | . | . | . | -12
COc1ccc(C2=NN(C(=O)c3cccs3)C(c3ccccc3O)C2)cc1 (stereo not drawn) | . | -11% | . | ? | -95*
COC(=O)C1=CN(Cc2ccc(OC)cc2)C=C(C(=O)OC)C1c1ccsc1 | ? | -8% | 10µM* | -19% | -7
